Shown is part of a subset that was picked to be rich in hits.
Dicer processing – human Dicer pre-microRNA cleavage inhibition | AID 1347074 | cat-ELCCA pre-miR-21 Dicer processing, chemiluminescence; hits give high values | actives 6% (n = 47,000) | Q9UPY3 | z-score at 25 µM; in the data active means z-score above about 3, passing the limit was not always enough;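 further: plate controls were vehicle for no effect and no enzyme for full effect; higher signal means more uncleaved substrate so more Dicer inhibition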
Target sequence (Q9UPY3 whole entry, looked up): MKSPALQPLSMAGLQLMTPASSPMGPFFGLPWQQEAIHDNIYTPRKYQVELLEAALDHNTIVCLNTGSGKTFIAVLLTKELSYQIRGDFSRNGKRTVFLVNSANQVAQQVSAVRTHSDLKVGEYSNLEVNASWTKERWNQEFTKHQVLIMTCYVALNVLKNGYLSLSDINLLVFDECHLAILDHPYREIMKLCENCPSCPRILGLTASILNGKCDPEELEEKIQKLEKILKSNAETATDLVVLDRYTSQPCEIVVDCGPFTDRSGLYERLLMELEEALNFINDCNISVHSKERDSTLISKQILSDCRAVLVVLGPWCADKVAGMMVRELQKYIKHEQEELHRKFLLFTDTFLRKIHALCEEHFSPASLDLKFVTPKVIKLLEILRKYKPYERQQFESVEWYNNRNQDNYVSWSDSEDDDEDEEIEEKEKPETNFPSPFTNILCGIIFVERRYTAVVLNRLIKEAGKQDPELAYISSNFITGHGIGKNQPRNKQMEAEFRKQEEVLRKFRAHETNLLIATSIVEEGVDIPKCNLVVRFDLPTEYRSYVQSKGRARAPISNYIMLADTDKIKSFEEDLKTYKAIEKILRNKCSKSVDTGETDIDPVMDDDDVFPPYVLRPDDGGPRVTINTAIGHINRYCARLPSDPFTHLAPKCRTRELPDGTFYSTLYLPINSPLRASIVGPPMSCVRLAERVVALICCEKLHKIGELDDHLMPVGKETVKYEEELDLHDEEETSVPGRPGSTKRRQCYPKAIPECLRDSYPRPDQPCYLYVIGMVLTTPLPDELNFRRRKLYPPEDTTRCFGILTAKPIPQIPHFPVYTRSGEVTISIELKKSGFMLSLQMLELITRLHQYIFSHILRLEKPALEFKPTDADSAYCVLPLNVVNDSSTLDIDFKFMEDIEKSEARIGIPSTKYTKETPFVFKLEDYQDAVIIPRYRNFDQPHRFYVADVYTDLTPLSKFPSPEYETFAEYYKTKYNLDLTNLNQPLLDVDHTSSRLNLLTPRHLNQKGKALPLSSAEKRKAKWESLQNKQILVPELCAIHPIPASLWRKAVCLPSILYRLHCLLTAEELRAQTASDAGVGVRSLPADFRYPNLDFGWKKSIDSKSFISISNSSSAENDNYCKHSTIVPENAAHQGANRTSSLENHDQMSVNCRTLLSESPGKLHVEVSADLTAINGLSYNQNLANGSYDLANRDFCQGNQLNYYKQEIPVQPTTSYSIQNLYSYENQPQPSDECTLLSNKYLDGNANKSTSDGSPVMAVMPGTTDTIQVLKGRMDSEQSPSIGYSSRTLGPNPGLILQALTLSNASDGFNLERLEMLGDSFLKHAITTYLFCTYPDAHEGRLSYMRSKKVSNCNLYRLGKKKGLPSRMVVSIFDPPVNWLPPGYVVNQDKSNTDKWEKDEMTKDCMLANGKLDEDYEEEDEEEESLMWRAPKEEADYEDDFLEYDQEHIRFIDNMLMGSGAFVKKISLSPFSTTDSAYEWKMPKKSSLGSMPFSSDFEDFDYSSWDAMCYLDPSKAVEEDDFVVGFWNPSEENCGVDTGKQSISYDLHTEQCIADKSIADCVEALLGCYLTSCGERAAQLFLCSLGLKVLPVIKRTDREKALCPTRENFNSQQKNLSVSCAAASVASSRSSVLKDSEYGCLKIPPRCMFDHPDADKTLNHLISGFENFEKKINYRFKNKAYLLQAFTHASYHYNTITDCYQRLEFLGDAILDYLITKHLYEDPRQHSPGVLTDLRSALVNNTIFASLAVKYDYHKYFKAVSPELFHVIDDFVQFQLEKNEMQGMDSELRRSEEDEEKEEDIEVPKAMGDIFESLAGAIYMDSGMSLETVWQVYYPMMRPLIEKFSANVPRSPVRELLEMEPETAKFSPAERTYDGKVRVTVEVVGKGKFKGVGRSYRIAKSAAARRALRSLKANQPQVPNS
Starred values were filed as active, the others as inactive.

SMILES	Dicer processing
OC(CN1CCCC1)Cn1c2ccc(Cl)cc2c2cc(Cl)ccc21 (stereo not given)	0.68
COc1c(Cl)cc([N+](=O)[O-])c(OC)c1C(=O)O	-0.66
O=C(O)c1nnc(Cl)c2ccccc12	0.53
Cc1cc2n(n1)C(c1sccc1C)Nc1c(C)cccc1-2 (stereo not given)	0.5
COc1ccc2sc(C)[n+](CC(O)CS(=O)(=O)[O-])c2c1 (stereo not given)	-4.3
O=C1/C(=C/c2ccc(Cl)cc2)N=C(c2ccccc2)N1c1ccc(F)cc1	7.9*
COC(=O)CSc1nc(N)cc(=O)[nH]1	2.7
O=C1CC(NCCCN2CCN(c3ccc(F)cc3)CC2)C(=O)N1c1ccc(Cl)cc1 (stereo not given)	1.2
COc1ccc(-c2c(N)n(-c3ccccc3)c(=O)c3cc([N+](=O)[O-])ccc23)cc1OC	3.4*
Cc1cc(C)c2c(C)nn(-c3ccc(C)c(C)c3)c2n1	-3.5
C/C(=N/O)c1nnc2cc(C)nn2c1C	-1.5
CCOc1cc(C2c3c(oc4ccccc4c3=O)C(=O)N2Cc2ccccc2)ccc1O (stereo not given)	1.3
O=C(COc1ccc(Br)cc1)Nc1nccs1	0.87
Fc1ccc(NCc2ccc3c(c2)OCO3)cc1	323
CN(CCO)c1c[nH]c(=O)[nH]c1=O	-1.6
Cc1ccc(C(O)c2cccnc2)o1 (stereo not given)	1.7
O=S(=O)(NCCN1CCOCC1)c1ccc(F)cc1	1
COc1ccc(S(=O)(=O)NC(C)c2ccccc2)cc1-c1nnc2c3ccccc3c(C)nn12 (stereo not given)	1.8
Nc1ccc([N+](=O)[O-])cc1C(=O)NNC(=O)c1cccnc1Oc1ccccc1	-0.72
COc1cc(C2c3c(oc4ccccc4c3=O)C(=O)N2Cc2ccc(F)cc2)ccc1O (stereo not given)	1.1
CC(C)n1cnc2cc(NCc3ccco3)ccc21	-0.27
Cc1cc(NNS(=O)(=O)c2ccc(Cl)cc2)nc2c1c(C)nn2C	4.4*
O=C(OCCN1CCCCC1)c1cccs1	3.7*
CCCCCCCC1CC/C(=C/c2cccc([N+](=O)[O-])c2)C1=O (stereo not given)	0.32
O=C(O)CC(CC(=O)O)c1ccc(Cl)cc1Cl	-2.2
SMILES	Dicer processing
CCOC(=O)c1c(C)n(CCO)c2ccc(O)cc12	1.9
O=C(CN1C(=O)/C(=C\c2ccc(OCc3ccccc3)cc2)N=C1c1ccccc1)c1cccs1	-1.9
O=c1oc(-c2ccc(Cl)c(Cl)c2)nn1-c1cccc(C(F)(F)F)n1	-0.48
COC(Cn1c(SCc2ccccc2)nnc1-c1ccccc1)OC	1.8
COC(=O)c1scc(C)c1NC(=O)CC#N	-1.1
Cc1ccc(C(=O)COC(=O)c2ccc3nc(C)c(C)nc3c2)cc1	-0.11
Cc1ccc(-n2nc(C)c3c(C(F)(F)F)cc(-c4ccco4)nc32)cc1	0.87
CNC(=O)c1c(C)csc1NC(=O)C(F)(F)F	-0.19
O=c1c(Nc2ccccc2)c(Nc2ccccc2)c1=O	7.3*
O=C(Nc1ccc(O)cc1)c1cc2n(n1)C(C(F)(F)F)CC(c1ccco1)N2 (stereo not given)	1.2
COc1ccc(-c2c(C)oc3cc(O)cc(O)c3c2=O)cc1OC	2
Cc1cc2n(n1)C(c1cccc(O)c1)Nc1c(C)cccc1-2 (stereo not given)	4.3*
CC(=O)Nc1c(-c2ccccc2)oc2ccccc2c1=O	3.3*
N/C(=N/S(=O)(=O)c1cc(C(F)(F)F)cc(C(F)(F)F)c1)c1ccc(Cl)cc1	1.9
CC1CCc2c(sc3ncn4cnnc4c23)C1 (stereo not given)	-0.73
Cc1onc(-c2ccccc2)c1-c1csc(Nc2ccc(Cl)cc2)n1	1
CNC(=O)c1ncnnc1N(C)C(=O)NCc1ccccc1	0.99
CC(C)N(CCC#N)C(=O)Nc1ccccc1Cl	0.78
CCOC(=O)c1c(NC(=O)Oc2ccccc2)sc2c1CCCC2	0.18
S=c1[nH]nc(Cc2ccccc2)n1-c1ccccc1	-0.51
CSc1ccc(C2Nc3c(C)cccc3-c3cc(C)nn32)cc1 (stereo not given)	3.9*
COc1ccccc1CNc1nc2ccccc2n1C	3.8*
O=C(c1cccnc1)N1CCN(C(=O)c2ccco2)CC1	4.7*
S=c1[nH]nc(CN2c3ccccc3Sc3ccccc32)n1-c1ccc(Cl)cc1Cl	-0.24
CCSc1nc2ccccc2n1CC(N)=O	6.7*
SMILES	Dicer processing
CC(C)(C)c1ccc(C(=O)Oc2ccc3occ([N+](=O)[O-])c3c2)cc1	2
O=C1CC(c2ccc(Cl)cc2)CC2=C1C(c1ccc3c(c1)OCO3)Nc1ccccc1N2 (stereo not given)	-2.8
COC(=O)C(CC(C)C)NC(=O)CSc1nnc(C)c(=O)[nH]1 (stereo not given)	0.85
COC(=O)c1c(NC(=O)c2c(C)cc(C)cc2C)sc2c1C(C(=O)OC)CC2 (stereo not given)	1.1
CC1=C(C)CC2C(=O)N(c3ccccc3F)C(=O)C2C1 (stereo not given)	4.9*
COc1ccccc1C1Nc2c(C)cc(C)cc2-c2cc(C)nn21 (stereo not given)	2.9
CC(=O)c1ccc(C#CC(C)(C)O)s1	-0.68
CCOC(=O)c1nnn(-c2nonc2N)c1CN(C)C	-0.78
Cc1ccc(C(=O)/C=C/Sc2nc3ccc(C)cc3[nH]2)cc1	1.1
CCOC(=O)/C(C#N)=C/c1ccc(C(F)(F)F)cc1	0.51
CCCOc1ccc(N2C(=O)CC(SCCN)C2=O)cc1 (stereo not given)	-0.11
Fc1cccc(Cl)c1Cn1nnc(-c2cc(C(F)(F)F)cc(C(F)(F)F)c2)n1	0.81
CCOC(=O)C1=C(C)NC2=C(C(=O)CC(c3ccccc3)C2)C1c1ccc2c(c1)OCO2 (stereo not given)	0.9
Cc1cccn2c(=O)c(NC(=O)c3ccc(F)cc3)cnc12	0.57
O=c1oc2ccccc2n1Cc1cccc(Cl)c1	0.02
Cc1ccc(NNC(=O)CCc2ccccc2)cc1C	3.5*
Cc1[nH]c2ccccc2c(=O)c1CN(C)C	-0.83
COc1ccc(N2C(=O)CC(SCC(=O)Nc3ccc(Br)cc3)C2=O)cc1 (stereo not given)	-0.16
COc1cc(OC)cc(N2C(=O)C3CC(C)=C(C)CC3C2=O)c1 (stereo not given)	-2.2
CN(C)C(=O)c1ccc(Oc2cc(Cl)cc(Cl)c2)o1	2.9
NC(=O)C1CCN(C(=O)Nc2cc3ccccc3s2)CC1	-3.1
CC(C)c1ccc(C2C(C(=O)c3cccs3)=C(O)C(=O)N2CCCN2CCOCC2)cc1 (stereo not given)	1.3
CCOc1ccc(/C(O)=C2/C(=O)C(=O)N(CCOC)C23C(=O)N(C)c2ccccc23)cc1 (stereo not given)	4.1*
COc1ccc(-c2nnc(SCc3ccccc3C)o2)cc1	2.1
